Assay outcomes (PubChem)
Hsp90 Hop PPI = changes Hsp90-Hop TPR2A binding signal, up or down; AlphaScreen TPR2A-His6 binding biotin-Hsp90 C-terminal peptide; Potency, µM (series often up to 57 µM), for inactives: at the highest dose activity change, negative = inhibition; actives 0.44% (n = 71,000); active = well fitted curve in either direction with a large enough effect; inconclusive = small, poorly fitted or top-dose-only effect, or another doubt; also: potency is read from the fitted curve at half-maximal effect; % is scaled to controls: 0 for no effect and ±100 for the full control effect
ALOX15 inhib = 15-hLO (ALOX15) enzyme inhibition. P16050. purified 15hLO-1, xylenol orange hydroperoxide absorbance. Potency, µM (highest dose often 57.1 µM), for inactives: at the highest dose activity change, negative = inhibition, usual class: inhibitors. actives 1.4% (n = 74,000). AID 887; also: potency is read from the fitted curve at half-maximal effect; % is scaled to controls: 0 for no effect and ±100 for the full control effect; nearly all actives have a fitted effect of over 55% in size
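40 nM 15hLO-1 + cpd, 15 min RT; start w/ 50 uM AA (final), 6 min RT; stop/detect w/ 200 uM XO + 300 uM Fe(II) in 50 mM H2SO4, 30 min; A573/A405. Buffer 25 mM Hepes pH 7.5, 0.01% Triton X-100. No-enzyme wells as negative control.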
Pol III holo inh = inhibitors of bacterial DNA polymerase III holoenzyme; reconstituted DNA polymerase III holoenzyme replication, biochemical; Potency, µM (titrated, usually from 57.1 µM), for the others: top-dose activity change, negative = inhibition; actives 0.25% (n = 71,000); AID 603; also: potency is read from the fitted curve at half-maximal effect; % is scaled to controls: 0 for no effect and ±100 for the full control effect
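Reconstituted *E. coli* holoenzyme (0.35 nM Pol III, 1 nM beta, 154 nM SSB, 2 nM primase) was preincubated with compound for 15 min at RT. Synthesis on 1.4 nM ssM13Gori ran 35 min, then was stopped with PicoGreen/EDTA and read as dsDNA fluorescence.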
Tau filament bind = binds recombinant human tau filaments. recombinant tau filaments, thioflavin S fluorescence, 15 h; filaments grown with octadecylsulfate alongside compound. Potency, µM (doses to about 57.1 µM), for inactives: top-dose activity change, negative = inhibition. actives 2% (n = 71,000). AID 596;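 also: potency is read from the fitted curve at half-maximal effect; % is scaled to controls: 0 for no effect and ±100 for the full control effect; actives lower thioflavin S fluorescence by blocking filaments or displacing dye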
Target sequence (P10636 whole entry, looked up): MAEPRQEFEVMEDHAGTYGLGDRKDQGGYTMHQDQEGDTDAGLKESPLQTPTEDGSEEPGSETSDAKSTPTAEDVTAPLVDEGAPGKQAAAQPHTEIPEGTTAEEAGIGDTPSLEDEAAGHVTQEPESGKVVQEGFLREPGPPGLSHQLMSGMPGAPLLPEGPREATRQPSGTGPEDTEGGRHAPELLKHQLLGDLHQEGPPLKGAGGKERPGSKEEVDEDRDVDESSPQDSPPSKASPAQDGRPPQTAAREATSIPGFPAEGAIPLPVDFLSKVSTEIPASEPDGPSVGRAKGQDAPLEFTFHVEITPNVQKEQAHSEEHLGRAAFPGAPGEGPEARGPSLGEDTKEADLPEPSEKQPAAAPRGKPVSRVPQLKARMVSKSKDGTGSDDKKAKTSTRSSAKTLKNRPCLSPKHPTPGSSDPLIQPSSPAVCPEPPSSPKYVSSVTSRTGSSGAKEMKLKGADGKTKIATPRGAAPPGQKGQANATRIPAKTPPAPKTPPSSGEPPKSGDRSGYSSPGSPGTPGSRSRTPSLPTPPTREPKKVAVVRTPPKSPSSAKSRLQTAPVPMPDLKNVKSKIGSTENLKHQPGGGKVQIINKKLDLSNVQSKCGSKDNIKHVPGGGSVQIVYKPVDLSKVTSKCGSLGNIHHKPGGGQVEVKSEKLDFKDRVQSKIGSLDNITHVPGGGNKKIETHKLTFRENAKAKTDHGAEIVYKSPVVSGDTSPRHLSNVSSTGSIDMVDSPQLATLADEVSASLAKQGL
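Recombinant tau protein (human, 1 uM final) plus 30 uM ODS in HEPES pH 7.4 with NaCl, DTT and thioflavine S. Compound present from the start; fluorescence at 510 nm after 15 h, 37 C.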
YjeE inh = inhibitors of E. coli YjeE (TsaE); actives 0.05% (n = 71,000); AID 605; P0AF67; purified YjeE enzyme, qHTS inhibition assay; Potency, µM
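Purified YjeE (10 uM) with BODIPY Texas Red-labeled ADP probe (2 uM); compounds pin-transferred, 15 min at room temperature. Binding inhibition read as decreased fluorescence polarization; ADP titration as control.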
Hsp90-TPR2A inh = confirmation and counter-screen of Hsp90 TPR2A co-chaperone interaction disrupters | shares compounds with Hsp90 Hop PPI | AlphaScreen TPR2A-His6 / biotin-Hsp90 peptide binding | activity, negative = inhibition, % at 40 µM or 46 µM, hits read low | actives 100% (n = 45) | AID 632;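 active = compound lowering the Hsp90 and TPR2A binding signal, whether or not the linker counterscreen also flagged it as an artifact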
Tau ThS bind = displaces Thioflavin S from human tau filaments. Potency, µM. shares compounds with Tau filament bind. actives 40% (n = 60). recombinant tau filaments, Thioflavin S fluorescence displacement; calls by dose curve
aSyn ThS displ = compounds binding human alpha-synuclein fibrils, displacing Thioflavin S | shares compounds with Tau filament bind | recombinant alpha-synuclein fibrils, ThS fluorescence displacement | Potency, µM | actives 40% (n = 60); calls by dose curve
Abeta ThS bind = amyloid beta fibril binding by ThS displacement; AID 956; shares compounds with Tau filament bind; actives 50% (n = 60); Abeta1-42 fibrillization, thioflavin S fluorescence, overnight 37 C; Potency, µM; calls by dose curve
* = called active by the depositor; i = inactive; ? = inconclusive; . = not tested or not shown; + = active, no number; [ ] = dose if it differs, or a comment. The list is not random: actives were taken first. Their share in the collection is about 3.3%. Unless noted, calls follow the shape of the dose curve; as a rule, active = well fitted curve in the direction sought with a large enough effect; inconclusive = small, poorly fitted or top-dose-only effect, or another doubt; inactive = no such curve, though single readings can be large; an effect the other way counts as inactive or inconclusive.

SMILES	Hsp90 Hop PPI	ALOX15 inhib	Pol III holo inh	Tau filament bind	YjeE inh	Tau ThS bind	aSyn ThS displ	Abeta ThS bind	others
Cc1cc(C(=O)Nc2ccc(N3CCOCC3)cc2)c2ccccc2n1	-12%	2%	2%	7.9µM*	i	i	i	i
C/C(CCN1CCc2nc(-c3ccccc3)c(-c3ccccc3)cc2C1)=N\OC[C@@H](O)COCc1ccco1	.	5%[11.4 µM]	.	.	.	.	.	.
CCCc1nc2c(=O)n(C)c(=O)nc-2n(C)n1	.	.	.	.	.	.	.	.	Hsp90-TPR2A inh=+
Nc1ccc(Nc2ccccc2N)cc1	?	?	-8%	-120%	i	2.8µM*	2.3µM*	2µM*
N[C@@H](Cc1c[nH]c2ccc(O)cc12)C(=O)O	-4%	?	0%	-10%	i	.	.	.
Oc1c(CN2CCOCC2)cc(COCc2ccccc2)c2cccnc12	1.6µM*	23%	0%	-48%	i	i	?	i	Hsp90-TPR2A inh=-100*[alpha-screen platform artifact]
C/C(CCN1CCCc2nc(C)c(C)cc21)=N\OC[C@@H](O)[C@@H]1O[C@@H]2OC(C)(C)O[C@@H]2[C@H]1O	.	4%[11.4 µM]	.	.	.	.	.	.
CCOC(=O)N1CCc2c(sc3c2C(=O)NC(c2ccc(-c4ccc(Cl)cc4)o2)N3)C1 (stereo not drawn)	0%	-2%	6%	0.63µM*	i	i	i	i
CN1CCc2c(sc3c2C(=O)NC(c2ccccn2)N3)C1 (stereo not drawn)	16µM*	14%	-1%	i	i	.	.	.	Hsp90-TPR2A inh=-81*[alpha-screen platform artifact]
COc1ccc(-c2cc3nc4c(c(N5CCC6(CC5)OCCO6)n3n2)CCCC4)cc1	10%	2%	-2%	22%	i	.	.	.
CN(C)c1ccc(NC(=S)c2ccccn2)cc1	?	3%	-1%	5µM*	i	7.1µM*	8.9µM*	6.2µM*
Nc1c(N=Nc2ccc(-c3ccc(N=Nc4cc(S(=O)(=O)O)c5ccccc5c4N)cc3)cc2)cc(S(=O)(=O)O)c2ccccc12	.	.	.	.	.	0.29µM*	0.42µM*	2.4µM*
Oc1ccccc1C(Sc1nc2ccccc2s1)Sc1nc2ccccc2s1	-6%[11 µM]	?	-11%[11.4 µM]	6%[11.4 µM]	i	.	.	.
CC(=O)OCC(=O)[C@]12OC(C)(C)O[C@@H]1C[C@H]1[C@H]3CC=C4C[C@@H](O)CC[C@]4(C)[C@H]3CC[C@]12C	?	1%[11.4 µM]	-10%[11.4 µM]	12%[11.4 µM]	i	.	.	.
N=C(N)c1ccc(N=Nc2c(O)ccc3c2[nH]c2ccccc23)cc1	?	49%[11.4 µM]	?	1µM*	i	0.81µM*	2.6µM*	1µM*
Cc1cc(-c2ccc(N=Nc3ccc4c(S(=O)(=O)O)cc(S(=O)(=O)O)c(N)c4c3O)c(C)c2)ccc1N=Nc1ccc2c(S(=O)(=O)O)cc(S(=O)(=O)O)c(N)c2c1O	4µM*	?	7.9µM*	3.2µM*	79µM*	0.19µM*	0.77µM*	0.92µM*
Cc1cc(S(=O)(=O)Nc2ccccc2C(=O)O)ccc1F	.	-1%	.	.	.	.	.	.
CCN(CC)c1ccc(NC(=O)Nc2ccc(C(C)=O)cc2)cc1	-12%	-19%	-5%	?	i	.	.	.
COc1ccc(NC(=O)CN2CC(c3ccccc3)CC2=O)cc1OC (stereo not drawn)	-1%[2.3 µM]	-2%	4%	-3%	i	.	.	.
N#CC(C(=O)NCCc1ccccc1)c1nc2ccccc2nc1N1CCCCC1 (stereo not drawn)	?	-8%	-4%	-5%	i	?	?	?
N#Cc1nc(Cc2cccc3ccccc23)oc1NCCN1CCCCC1	7.9µM*	29%	-7%	26%	i	.	.	.	Hsp90-TPR2A inh=-23
CN(C)c1ccc(C(=C2C=CC(=[N+](C)C)C=C2)c2c(O)c(S(=O)(=O)O)cc3cc(S(=O)(=O)O)ccc23)cc1	?	10%[11.4 µM]	-3%[11.4 µM]	6%[11.4 µM]	i	?	i	i
N#CC(C(=O)NCc1ccccc1)c1nc2ccccc2nc1N1CCCC1 (stereo not drawn)	0%	-1%	4%	61%	i	.	.	.
O=c1c(-c2ccc(Cl)cc2)nc2cncnc2n1Cc1ccccc1	-7%	-17%	-1%	?	i	.	.	.
CC(=O)c1ccccc1[N+](=O)[O-]	0%	4%	-3%	4%	i	.	.	.
SMILES	Hsp90 Hop PPI	ALOX15 inhib	Pol III holo inh	Tau filament bind	YjeE inh	Tau ThS bind	aSyn ThS displ	Abeta ThS bind	others
CCCCOc1ccc(C(=O)Nc2ccc(N3CCN(C)CC3)cc2)cc1	0%	7%	1%	1µM*	i	?	i	i
O=C(NCCO)c1nc(NCCO)c2ccccc2n1	-6%	12%	0%	2%	i	.	.	.
COc1cc2[nH]c(=O)n(CCC(=O)NC3CCCC3)c(=O)c2cc1OC	-1%	5%	3%	4%	i	.	.	.
COc1cccc2c1C(=N)c1c(O)c3c(c(O)c1C2=O)C[C@](O)(C(C)=O)C[C@@H]3O[C@H]1C[C@H](N)[C@@H](O)[C@H](C)O1	-27%[11 µM]	12%[11.4 µM]	3.2µM*	1.3µM*	i	1.8µM*	2µM*	0.68µM*
Cc1ccc(S(=O)(=O)N(CC(=O)O)c2cccc(Cl)c2)cc1	.	5%	.	.	.	.	.	.
COC(=O)Cc1cc(=O)n(-c2nc3ccccc3[nH]2)[nH]1	7.9µM*	37%	-2%	-11%	i	.	.	.	Hsp90-TPR2A inh=-100*[alpha-screen platform artifact]
CC(=O)OCCNc1cc(N2CCN(C)CC2)c2noc3c2c1C(=O)c1ccccc1-3	?	-12%	5%	3.2µM*	i	3µM*	2.7µM*	1.3µM*
Cc1ccccc1CS(=O)(=O)Cc1ccc(C(=O)NCc2ccccn2)o1	4µM*	40%	-2%	11%	i	.	.	.	Hsp90-TPR2A inh=-91*[alpha-screen platform artifact]
Cc1cc(NC(=O)c2cc3nc(C4CC4)cc(C(F)(F)F)n3n2)no1	-3%	-5%	-5%	-7%	i	?	i	?
O=C1c2ccccc2N(Cc2ccc(Cl)cc2)C2=NCCN12	.	-10%	.	.	.	.	.	.
CN1c2cccc3cccc(c23)N(C)C1(C)C	-20%	-12%	-1%	-81%	i	i	?	?
c1ccc(-c2n[nH]c(-c3ccccn3)n2)nc1	0.2µM*	59%	4%	6%	i	.	.	.	Hsp90-TPR2A inh=-98*[alpha-screen platform artifact]
CCOc1cc2[nH]c(=O)n(CCCCC(=O)NC3CCCCC3)c(=O)c2cc1OCC	?	7%	4%	-39%	i	i	i	i
Nc1nc(Cl)nc2c1ncn2[C@@H]1O[C@@H](CO)[C@@H](O)[C@H]1O	-7%	7%	-2%	6%	i	.	.	.
CSc1nc(N)nc(SCC(=O)c2ccc(C)cc2)c1C#N	1%	-2%	-10%	103%	i	.	.	.
CC(C)(C)N1C(=O)[C@H]2[C@@H]3[C@H](O)C=CC(=O)[C@H]3CC[C@H]2C1=O	.	0%[11.4 µM]	.	.	.	.	.	.
